Bioassay records deposited in PubChem BioAssay by National Center for Advancing Translational Sciences (NCATS).
Hits are enriched below; roughly 7.5% of the tested compounds scored in any of these assays.
FLuc modulator: inhibits or activates purified firefly luciferase, miR-21 counter-screen. P08659. purified FLuc, Km substrates, luminescence inhibition. Potency, µM (doses to about 57.5 µM), for inactives: top-dose activity change, negative = inhibition, most hits filed as inhibitors. hit rate 6.9% among 360,000. AID 588342;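 further: plate controls were vehicle for no effect and reference inhibitor for full effect; nearly all actives have a fitted effect of over 55% in size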
Target sequence (P08659 whole entry, looked up): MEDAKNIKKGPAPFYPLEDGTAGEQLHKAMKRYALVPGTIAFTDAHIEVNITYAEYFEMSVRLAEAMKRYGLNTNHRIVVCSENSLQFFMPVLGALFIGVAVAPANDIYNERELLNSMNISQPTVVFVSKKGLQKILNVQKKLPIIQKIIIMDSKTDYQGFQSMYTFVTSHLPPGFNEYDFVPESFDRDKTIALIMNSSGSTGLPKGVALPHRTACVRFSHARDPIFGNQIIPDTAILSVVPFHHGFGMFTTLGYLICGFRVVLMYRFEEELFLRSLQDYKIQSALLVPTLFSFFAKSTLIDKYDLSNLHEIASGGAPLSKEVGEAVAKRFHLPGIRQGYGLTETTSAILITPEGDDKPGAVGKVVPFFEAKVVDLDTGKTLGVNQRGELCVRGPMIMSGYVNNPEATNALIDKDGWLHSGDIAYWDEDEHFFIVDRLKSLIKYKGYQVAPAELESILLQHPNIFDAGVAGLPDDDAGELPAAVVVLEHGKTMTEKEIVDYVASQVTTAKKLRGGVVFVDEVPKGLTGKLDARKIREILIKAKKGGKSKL
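Purified P. pyralis luciferase, 10 nM final, with Km-level 10 uM D-luciferin and 10 uM ATP in 50 mM Tris acetate pH 7.5, 10 mM Mg acetate, 0.01% Tween-20, 0.05% BSA; 6-point qHTS titration about 60 µM downward; luminescence read.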
SMN2 splice up: enhancers of SMN2 splice variant expression | HEK293 SMN2-luciferase splicing reporter, luminescence, 30-36 h | Potency, µM (series often up to 46.1 µM), inactives show top-dose activity change, positive = activation, most hits filed as activators | hit rate 2.8% among 210,000; further: % of control where 0% means no effect; nearly all actives have a fitted effect of over 55% in size
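qHTS luciferase splicing reporter: luminescence rises when SMN2 exon 7 is included in transfected HEK293 cells. Compound exposure lasted 30-36 h at 37C, with 4.5 mM final sodium butyrate as control, followed by a ONE-Glo read.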
Rab9 prom act: activates the Rab9 promoter; Huh7 Rab9 promoter-luciferase reporter, luminescence, 24 h; Potency, µM (series often up to 9.22 µM), for inactives: at the highest dose activation, negative = inhibition, most hits filed as activators; hit rate 2.8% among 320,000; further: % of control where 0% means no effect; nearly all actives have a fitted effect of over 60% in size
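Huh7 cells stably carrying Rab9 promoter–luciferase reporter, plated 1500 cells/well, compound added after 2 h and incubated 24 h at 37 °C; luciferase luminescence then read after 10 min with detection reagent.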
ELG1 genotox: induces genotoxicity in HEK293T cells with luciferase-tagged ELG1. hit rate 1.3% among 330,000. Potency, µM (series often up to 46 µM), without a hit: top-dose activity change, positive = activation, hits mostly activators. HEK293T ELG1-luciferase reporter, luminescence, 16 h. AID 504466; further: % of control where 0% means no effect; nearly all actives have a fitted effect of over 60% in size
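ELG1-luciferase HEK293T cells, 2,000/well; compound pinned in; 16 hr, 37 °C, 5% CO2; ONE-Glo, 30 min RT; luminescence on CCD imager.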
NPC1 prom act: NPC1 promoter activation; Huh7 NPC1 promoter luciferase reporter, 24 h; Potency, µM (doses to about 9.22 µM), for the others: top-dose activation, usual class: activators; hit rate 2.4% among 320,000; further: % of control where 0% means no effect; nearly all actives have a fitted effect of over 60% in size
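Readout is luciferase luminescence, reflecting NPC1 promoter activation in stably transfected Huh7 cells after 24 h compound exposure at 37 °C in reduced-serum medium with 10% FBS.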
Active calls of the source: *; ? = inconclusive; . = no result given; [ ] = dose if it differs, or a comment. The call rests on the fitted dose curve; in most records, active means well fitted curve in the direction sought with a large enough effect; inconclusive means small, poorly fitted or top-dose-only effect, or another doubt; inactive means no such curve, though single readings can be large; an effect the other way counts as inactive or inconclusive. Potency means the concentration at half of the fitted maximal effect.

SMILES	FLuc modulator	SMN2 splice up	Rab9 prom act	ELG1 genotox	NPC1 prom act
CCN(CC)c1cc2c(cc1F)c(=O)c(S(=O)(=O)c1cc(C)ccc1C)cn2Cc1ccccc1	1%	.	.	.	.
O=C(CCSc1ccccc1)NC1CCCC1	15µM*	21%	1%	?	3%
COc1ccc(NC(=O)c2ccc(N3CCOCC3)nc2)cc1	1%	.	6%	-1%	2%
CN(C)c1ccc(/C=C(/NC(=O)c2ccccc2)C(=O)N2CCCC2)cc1	17µM*	.	-1%	-2%	0%
CC1SCC(=NOCc2ccccc2)CS1 (stereo not drawn)	19µM*	.	?	?	?
CCN(C[C@H]1N[C@@](C)(C(=O)OC)[C@H]2C(=O)N(C)C(=O)[C@@H]12)C(=O)COc1ccccc1	.	.	.	-3%	.
CC(C)CC(=O)Nc1ccc(C(=O)COC(=O)C2CCC2)cc1	8.5µM*	.	-6%	10%	-5%
COc1ccc(C(=O)Oc2ccc(/C=N/O)cc2)cc1	6µM*	-8%	-5%	8%	1%
COc1ccc(CCNC(=O)CCc2c(C)c3cc4c(C)c(C)oc4cc3oc2=O)cc1	0%	1%	.	.	.
NS(=O)(=O)c1ccc(CCNC(=O)Nc2ccc(Cl)c(Cl)c2)cc1	-15%	-49%	-2%	-6%	1%
Cc1cc2nc(-c3ccc(SCc4ccc(C(=O)O)cc4)nc3)[nH]c2cc1C	4.3µM*	.	?	?	?
O=C1C2=C(Nc3ccccc3SC2c2ccc(C(F)(F)F)cc2)c2ccccc21 (stereo not drawn)	3%	-74%	.	.	.
CC1CCCCN1C(=O)COC(=O)CNC(=O)c1ccc(Cl)cc1Cl (stereo not drawn)	?	.	2%	0%	3%
COC(=O)c1cccc(NC(=O)c2ccc(OC)c(Cl)c2)c1	11µM*	?	?	6%	?
Cc1ccc(C)c(NC(=O)c2cc(S(=O)(=O)N3CCCc4ccccc43)ccc2F)c1	5%	.	.	.	.
O=C(CS(=O)(=O)c1ccccc1)c1cc2ccccc2oc1=O	1.5µM*	.	-1%	5%	1%
CCOc1cc(C(=O)Nc2cccc(OCC(=O)N3CCOCC3)c2)cc(OCC)c1OCC	-2%	.	-10%	-13%	0%
COc1cc2ccccc2cc1C(=O)N1CCN(c2nc3c(F)cc(F)cc3s2)CC1	-8%	.	.	.	.
COc1ccc(NC(=O)c2cc3c(=O)n(Cc4cccnc4)ccc3nc2C)cc1Cl	5%	.	.	.	.
COC(=O)c1ccc(/C=C2\SC(=S)N(CCCC(=O)NCCCN3CCOCC3)C2=O)cc1	?	.	-4%	-10%	-10%
Cc1nc2ccc(S(=O)(=O)CCC(=O)Nc3ccc(C)c(C)c3)cc2s1	-7%	.	.	.	.
O=c1[nH]c(-c2ccc(-c3cccc(Cl)c3)o2)nc2ccccc12	.	.	.	2.6µM*	.
COc1ccc(NC(=S)N2CCC(C(O)(c3ccccc3)c3ccccc3)CC2)cc1	1%	10%	1%	-3%	-4%
NC(=O)CCCCC(N)=O	.	16%	.	.	.
CCOC(=O)Cc1csc(NC(=O)Nc2cccs2)n1	21µM*	.	24%	7%	?
SMILES	FLuc modulator	SMN2 splice up	Rab9 prom act	ELG1 genotox	NPC1 prom act
CCN(CC(=O)NCc1ccc(F)cc1)C(=O)c1oc2ccccc2c1C	-2%	.	0%	1%	1%
CCc1ccc(C(=O)NNC(=O)c2cccc(N3C(=O)CCC3=O)c2)cc1	11µM*	.	-2%	4%	-2%
Cc1ccc(/C(C#N)=C\c2ccc(N3CCOCC3)o2)cc1	24µM*	13µM*	3.2µM*	18µM*	4µM*
C=CCn1c(O)c(N=NC(=O)OC(C)(C)C)c2ccccc21	17µM*	14%	-4%	2%	-2%
CN(C)/C=N/c1c(C#N)cnn1-c1ccccc1	1%	-3%	-19%	0%	0%
COc1ccc(NC(=O)CCCc2ccccc2)cc1OC	?	.	4µM*	18µM*	3.5µM*
O=C(NCCCn1cccn1)c1cc(COc2ccc(F)cc2Cl)on1	17µM*	.	17%	-3%	16%
CCN(CC)S(=O)(=O)c1cccc(C(=O)N/N=C/c2cccc(O)c2O)c1	8.5µM*	-67%	-2%	?	-7%
COC(=O)c1ccc(-n2c(C)cc(C(=O)CSc3cccc[n+]3[O-])c2C)cc1	?	8%	-1%	-3%	1%
O=C(Nc1cccc(-c2ccc(N3CCOCC3)nn2)c1)c1ccccc1Cl	1.7µM*	.	3.5µM*	11%	?
COc1cccc(/C=N/NC(=O)CNC(=O)c2cccs2)c1O	21µM*	.	-8%	16%	1%
COc1ccc(CCNC(=O)C2COc3ccccc3C2)cc1OC (stereo not drawn)	4%	.	.	.	.
CCOC(=O)c1ccccc1NC(=O)Cn1c(=O)n(CCC(=O)N2CCc3ccccc3C2)c(=O)c2ccccc21	3%	-5%	.	.	.
Cc1ccc(C(=O)Nc2ccc(O)cc2C(=O)O)cc1C	3.4µM*	-13%	-32%	8%	2%
Cc1ccc(CC2C(=O)N(c3nc(C)cc(C)n3)C(=O)C2C)cc1 (stereo not drawn)	-1%	8%	15%	-2%	1%
Cn1c(=S)[nH]c2sc3c(c2c1=O)CCC(C(C)(C)C)C3 (stereo not drawn)	4.3µM*	.	?	7%	?
Cc1ccc(-c2cc(C(=O)O)n(Cc3ccccc3)n2)cc1	?	-20%	.	.	.
COc1cccc(-n2cc(C(=O)NCc3ccccc3OC)c3ccccc3c2=O)c1	-18%	.	.	.	.
CSCCOC(=O)COc1ccc(/C=N/NC(=O)c2nn(C)cc2Cl)cc1	13µM*	-22%	-7%	3%	-5%
CCOCc1c(C(=O)OCC(=O)Nc2ccc(C)c(S(=O)(=O)N(C)C)c2)oc2ccccc12	-2%	-2%	-3%	-1%	-5%
Cc1ccc2oc(-c3cccc(NC(=S)NC(=O)/C=C/c4ccco4)c3)nc2c1	15µM*	-29%	?	15%	29%
CCOC(=O)N/N=C\c1ccc(OC(=O)c2ccc3c(c2)OCO3)cc1	15µM*	-4%	21%	10%	12%
Cc1ccc2c(c1)c1c(n2C)-c2[nH]ncc2CC1	13µM*	13%	23%	12%	7%
O=C(Nc1ccccn1)c1sc2cc([N+](=O)[O-])ccc2c1Cl	?	.	1.3µM*	13%	?
CCCCNC(=O)Nc1nnc(-c2ccc(OCC)cc2)o1	0%	-13%	19%	0%	5%
SMILES	FLuc modulator	SMN2 splice up	Rab9 prom act	ELG1 genotox	NPC1 prom act
COC(=O)c1ccccc1N=Nc1c(N)[nH][nH]c1=O	11µM*	.	-4%	-8%	-2%
CCc1ccc(Nc2nnc(SCC(=O)Nc3cccc(S(=O)(=O)NC4=NCCCCC4)c3)s2)cc1	0.48µM*	13µM*	?	-10%	?
COc1ccc(N2C(=O)c3ccccc3NC2(C)C)cc1	-2%	8.9µM*	?	-2%	?
N#C/C(=C\Nc1ccccc1O)c1nc2ccccc2o1	19µM*	-10%[1.84 µM]	0%	-6%	-4%
COc1cccc(/C=C/C(=O)NNC(=O)c2ccncc2)c1	?	.	-1%	0%	0%
Cn1cccc1C(=O)NC(=O)COC(=O)C12CC3CC(CC(O)(C3)C1)C2	6µM*	7%	17%	9.2µM*	14%
CC(=O)N1CC=CC1(CC(C)C)C(=O)NCc1ccccn1 (stereo not drawn)	.	-5%	.	.	.
